About 83,000 compounds went through this panel and 20% of them were active in at least one assay; those are over-represented in the sample as a whole.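 48-hour exposure, single concentration, 96-well plates; percent growth endpoint where 0 means no net growth. Active: below 10.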 Activity calls are given as the source filed them.
Legend:
Test in all cases: NCI-60 one-dose screen, 48 h (100 = growth as untreated, 0 = no growth, -100 = all killed)
Conditions in all cases: 10 µM
[1] = tested on: SR leukemia
[2] = tested on: RPMI-8226 leukemia
[3] = tested on: OVCAR-8 ovarian
[4] = tested on: OVCAR-5 ovarian
[5] = tested on: OVCAR-4 ovarian
[6] = tested on: SK-OV-3 ovarian
[7] = tested on: IGROV1 ovarian
[8] = tested on: OVCAR-3 ovarian
[9] = tested on: HS 578T breast
[10] = tested on: NCI/ADR-RES ovarian

Measured: growth

O=C(CCCCC(=O)Oc1c(Cl)cc(Cl)cc1[N+](=O)[O-])Oc1c(Cl)cc(Cl)cc1[N+](=O)[O-]
inactive: [1] 85.4% | [2] 92.9% | [3] 106% | [4] 109% | [5] 104% | [6] 103% | [7] 101% | [8] 105% | [9] 105% | [10] 102%

CC(C)Cc1ccc([C@H](C)C(=O)O)cc1
inactive: [1] 99.9% | [2] 115% | [3] 107% | [4] 107% | [5] 115% | [6] 119% | [7] 116% | [8] 111% | [9] 110% | [10] 108%

O=[N+]([O-])c1cc(Cl)cc(Cl)c1O
inactive: [1] 103% | [2] 103% | [3] 103% | [4] 103% | [5] 108% | [6] 91.3% | [7] 104% | [8] 109% | [9] 97.6% | [10] 97.6%

O=C(N/N=C/c1c(Cl)cccc1Cl)c1ccccc1Nc1cccc(C(F)(F)F)c1
inactive: [1] 70.8% | [2] 82.5% | [3] 103% | [4] 105% | [5] 99.1% | [6] 107% | [7] 74.9% | [8] 104% | [9] 85% | [10] 100%

COc1ccc(N=Nc2cc(OC)c(OC)c(OC)c2)cc1
inactive: [1] 58.2% | [2] 72.8% | [3] 87.2% | [4] 77.8% | [5] 100% | [6] 77.6% | [7] 62.7% | [8] 87.7% | [9] 79.3% | [10] 91.2%

CC(C)(C)OC(=O)N1CCc2c(sc3ncnc(N/N=C/c4ccc(Br)cc4)c23)C1
inactive: [1] 36.3% | [2] 19.1% | [3] 73.7% | [4] 77.6% | [5] 74% | [6] 75.7% | [7] 61.1% | [8] 86.4% | [9] 73.9% | [10] 35.4%

CN1CCN(CCC(=O)Nc2cccc(-n3cc(-c4ccncc4)c(-c4ccc(Cl)c(O)c4)n3)c2)CC1
inactive: [2] 19.9% | [3] 54.8% | [4] 67.7% | [5] 56% | [6] 46.2% | [7] 55.8% | [8] 14.4% | [9] 43.1% | [10] 29.7%
active: [1] 5.5%

S=C1N(c2ccccc2)CN(C2CCCCC2)CN1c1ccccc1
inactive: [1] 102% | [2] 103% | [3] 75% | [4] 104% | [5] 96.5% | [6] 117% | [7] 95.9% | [8] 106% | [9] 63.2% | [10] 103%

Clc1ccc2c(c1)C(N1CCNCC1)=Nc1ccccc1O2
inactive: [2] 50% | [3] 73.2% | [4] 69% | [5] 41.1% | [6] 67% | [7] 48.1% | [8] 46.6% | [9] 60.7% | [10] 62.8%
active: [1] 3.72%

C=C(NC(=O)C(=C)NC(=O)c1csc(C2=NC3c4csc(n4)C4NC(=O)c5csc(n5)C(C(C)(O)C(C)O)NC(=O)C5CSC(=N5)C(=CC)NC(=O)C(C(C)O)NC(=O)c5csc(n5)C3(CC2)NC(=O)C(C)NC(=O)C(=C)NC(=O)C(C)NC(=O)C(C(C)CC)NC2C=Cc3c(C(C)O)cc(nc3C2O)C(=O)OC4C)n1)C(N)=O (stereo not given)
active: [1] -7.28%
inactive: [2] 10.1% | [3] 20.4% | [4] 34% | [5] 33.1% | [6] 99.8% | [7] 64.6% | [8] 34% | [9] 42.5% | [10] 86.3%

O=C(Nc1ccc(NS(=O)(=O)c2ccc(F)cc2)cc1)C12CC3CC(CC(C3)C1)C2
inactive: [1] 75.5% | [2] 89.3% | [3] 94.7% | [4] 97.1% | [5] 99% | [6] 92.5% | [7] 102% | [8] 98.6% | [9] 94.4% | [10] 85.5%

CCOC(=O)C(C)(c1ccccc1)c1ccccc1
inactive: [1] 100% | [2] 101% | [3] 105% | [4] 107% | [5] 111% | [6] 98.9% | [7] 106% | [8] 107% | [9] 111% | [10] 106%

CCCc1nc(C(C)(C)O)c(C(=O)O)n1Cc1ccc(-c2ccccc2-c2nn[nH]n2)cc1
inactive: [1] 85.9% | [2] 104% | [3] 91.7% | [4] 104% | [5] 100% | [6] 106% | [7] 114% | [8] 117% | [9] 102% | [10] 105%

C[N+]1(CCCCC[N+]2(C)CCCC2)CCCC1
inactive: [1] 97.4% | [2] 61.7% | [3] 78.1% | [4] 72.9% | [5] 97.4% | [6] 68.9% | [7] 105% | [8] 107% | [9] 106% | [10] 75%

O=C(O)c1ccc(-n2cc(CNc3ccc(Cl)cc3)c(-c3ccccc3)n2)cc1
inactive: [1] 69.1% | [2] 89.1% | [3] 98.9% | [4] 103% | [5] 88.3% | [6] 107% | [7] 92.1% | [8] 98.6% | [9] 85% | [10] 91.6%

COc1cc2cc(Oc3ccc(NC(=O)c4cccc(C(F)(F)F)c4)cc3)c(C)nc2cc1OC
inactive: [1] 28% | [2] 17.5% | [3] 42.5% | [4] 70.2% | [5] 43.2% | [6] 23.4% | [7] 36.1% | [8] 15% | [9] 41.2% | [10] 26%

CCC(c1ccc(OC)cc1)C(CC)c1ccc(O)c(CN2CCN(C)CC2)c1 (stereo not given)
inactive: [3] 67% | [4] 80.4% | [5] 60.2% | [6] 78.7% | [7] 68.5% | [8] 79.8% | [9] 61.4% | [10] 60.3%
active: [1] 4.26% | [2] -21.6%

CC[C@@H](C(=O)[C@H](C)[C@H](O)[C@@H](C)[C@H]1O[C@H]([C@@H](CC)C(=O)O)CC[C@H]1C)C1O[C@]2(C=C[C@@H](O)[C@]3(CC[C@@](C)([C@H]4CC[C@](O)(CC)[C@H](C)O4)O3)O2)[C@H](C)C[C@@H]1C (stereo not given in full)
active: [2] -7%
inactive: [1] 22.5% | [3] 49.1% | [4] 41.9% | [5] 43.4% | [6] 42.5% | [7] 41.1% | [8] 25.8% | [9] 21.9% | [10] 44%

CC(C)=CCC/C(C)=C/CC/C(C)=C/CC/C=C(\C)CC/C=C(\C)CCC(=O)Nc1ccn(C2OC(CO)C(O)C2(F)F)c(=O)n1 (stereo not given)
inactive: [2] 32.1% | [3] 19.2% | [4] 74.6% | [5] 39.9% | [6] 31% | [7] 40% | [8] 40.2% | [9] 42.5% | [10] 38.8%
active: [1] -16.1%

CCN(CC)CCNc1ccc(C)c2sc3cc(Cl)ccc3c(=O)c12
active: [1] -30.4% | [2] -4.34%
inactive: [3] 45.9% | [4] 64.3% | [5] 52.1% | [6] 64.2% | [7] 20.4% | [8] 59.1% | [9] 43.3% | [10] 51.1%

C=CCn1c(SCC(=O)Nc2ccc(C(=O)/C=C/c3cc(OC)c(OC)c(OC)c3)cc2)nnc1-c1cc(-c2ccc(Cl)cc2)nc2ccccc12
inactive: [1] 62% | [3] 52.1% | [4] 97.6% | [5] 87.9% | [6] 87.1% | [7] 88.4% | [8] 97.3% | [9] 83.7% | [10] 75.6%
active: [2] -16.3%

O=C(CSc1nnc(-c2cccnc2SCc2ccccc2)o1)Nc1nc(Cl)cc(Cl)n1
inactive: [1] 101% | [2] 100% | [3] 102% | [4] 106% | [5] 106% | [6] 110% | [7] 105% | [8] 106% | [9] 97.4% | [10] 101%

COc1cc(-c2nn(-c3cccc(NC(=O)CN4CCOCC4)c3)cc2-c2cccnc2)ccc1Cl
inactive: [1] 37.3% | [2] 60.5% | [3] 76.4% | [4] 108% | [5] 101% | [6] 95.8% | [7] 79.6% | [8] 77.2% | [9] 76.3% | [10] 59%

CCC1NC(=O)c2cc(S(N)(=O)=O)c(Cl)cc2N1 (stereo not given)
inactive: [1] 103% | [2] 109% | [3] 100% | [4] 105% | [5] 130% | [6] 118% | [7] 120% | [8] 126% | [9] 112% | [10] 108%

OCC1OC(n2ccc3c(NO)ncnc32)C(O)C1O (stereo not given)
active: [1] -30.2% | [2] -21.7% | [3] -32.5% | [4] -3.92% | [5] -5.14% | [6] 1.15% | [7] -32.1% | [8] -31.7% | [9] -11% | [10] -53.5%

O=C(CCCCCCC(=O)Nc1ccccc1)NO
active: [1] 9.82% | [3] 9.38% | [4] 1.38% | [6] 1.71% | [8] -1.79% | [10] -18.2%
inactive: [2] 12.8% | [5] 38.3% | [7] 23.7% | [9] 22.2%

CCC(=O)OC1CCC2C3CCC(=O)OC3C(C)(CCC(=O)O)CC12C (stereo not given)
active: [1] -21.1% | [2] 6.49% | [8] 5.37% | [9] -28.7%
inactive: [3] 61.4% | [4] 59% | [5] 65.8% | [6] 51.6% | [7] 25.4% | [10] 15.8%
